# Reference: PubChem BioAssay (EPA / NIEHS)
# Activity calls are given as the source filed them. Rule for the calls: active = hit-call score of the fitted dose curve at least 0.9, where 1 is the maximum; inactive = score below 0.9.
# How the values were obtained:
# Conditions in all cases: mRNA level, 48 h; actives raise or lower the signal
# [1] = read-out: ABC Transporter (ABCC2), ABCC2 (gene 1244); test: LTEA_HepaRG_ABCC2: Life Technologies and Expression Analysis (LTEA) Assay for ABC Transporter (ABCC2) using HepaRG (AID 2283464)
# Outline: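 HepaRG cells were plated 48 h, switched to serum-free induction medium, then exposed in duplicate for 48 h to 8 concentrations (top 100 uM, half-log steps, 0.5% DMSO). ABCC2 mRNA was measured by qRT-PCR normalized to ACTB/GAPDH/POLR2A; bidirectional fitting versus DMSO.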
# [2] = read-out: Broad substrate specificity ATP-binding cassette transporter ABCG2 (Homo sapiens) (UniProt Q9UNQ0); test: LTEA_HepaRG_ABCG2: Life Technologies and Expression Analysis (LTEA) Assay for ABC Transporter (ABCG2) using HepaRG (AID 2283465)
# Outline: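 Gene expression of ABCG2 in HepaRG liver cells is quantified by qRT-PCR following 48 h exposure across an eight-point series topping at 100 uM. Values come from bidirectional fitting relative to DMSO vehicle.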
# [3] = read-out: ATP-citrate lyase (ACLY), ACLY (gene 47); test: LTEA_HepaRG_ACLY: Life Technologies and Expression Analysis (LTEA) Assay for ATP-citrate lyase (ACLY) using HepaRG (AID 2283466)
# Outline: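 ACLY expression changes in human HepaRG liver cells are quantified by qRT-PCR after 48 h exposure to test chemicals (maximum 100 uM, half-log steps). Values are fitted in both directions relative to 0.5% DMSO vehicle.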
# [4] = read-out: Peroxisomal acyl-coenzyme A oxidase 1 (ACOX1) gene, ACOX1 (gene 51); test: LTEA_HepaRG_ACOX1: Life Technologies and Expression Analysis (LTEA) Assay for Peroxisomal acyl-coenzyme A oxidase 1 (ACOX1) gene using HepaRG (AID 2283467)
# Outline: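 Human HepaRG hepatic cultures, 48 h treatment with test chemicals up to 100 uM. ACOX1 expression read by qRT-PCR relative to 0.5% DMSO vehicle.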
# [5] = read-out: Alkaline Phosphatase, Placental (ALPP) gene, ALPP (gene 250); test: LTEA_HepaRG_ALPP: Life Technologies and Expression Analysis (LTEA) Assay for Alkaline Phosphatase, Placental (ALPP) gene using HepaRG (AID 2283468)
# Outline: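 Differentiated human HepaRG cells were plated and cultured 48 h, then exposed in duplicate for 48 h in serum-free induction medium to eight half-log concentrations from 100 uM in 0.5% DMSO. ALPP mRNA was measured by TaqMan qRT-PCR, normalized to ACTB, GAPDH, POLR2A.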
# [6] = read-out: Bcl-2 (BAD) gene, BAD (gene 572); test: LTEA_HepaRG_BAD: Life Technologies and Expression Analysis (LTEA) Assay for Bcl-2 (BAD) gene using HepaRG (AID 2283469)
# Outline: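 Activity values reflect up- or down-regulation of BAD mRNA in human HepaRG hepatic cells treated 48 h in serum-free medium, with eight-point half-log dosing capped at 100 uM and 0.5% DMSO vehicle.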
# [7] = read-out: Bcl-2 (BAX) gene, BAX (gene 581); test: LTEA_HepaRG_BAX: Life Technologies and Expression Analysis (LTEA) Assay for Bcl-2 (BAX) gene using HepaRG (AID 2283470)
# Outline: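 Gene expression measured by Fluidigm qRT-PCR with three housekeeping genes for normalisation. HepaRG cells, plated 48 h beforehand, treated 48 h at up to 100 uM (8-point, half-log) in 0.5% DMSO. Bidirectional fitting versus DMSO.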
# [8] = read-out: adenosine kinase (ADK) gene, ADK (gene 132); test: LTEA_HepaRG_ADK: Life Technologies and Expression Analysis (LTEA) Assay for adenosine kinase (ADK) gene using HepaRG (AID 2283471)
# Outline: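 HepaRG (human liver), 48 h chemical exposure, 8-pt half-log series, top 100 uM, 0.5% DMSO vehicle. Readout: ADK mRNA by qRT-PCR vs housekeeping genes; bidirectional curve fit relative to DMSO baseline.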
# [9] = read-out: Alpha-fetoprotein (AFP) gene, AFP (gene 174); test: LTEA_HepaRG_AFP: Life Technologies and Expression Analysis (LTEA) Assay for Alpha-fetoprotein (AFP) gene using HepaRG (AID 2283472)
# Outline: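 AFP transcript measured by TaqMan qRT-PCR with three housekeeping genes for normalization, after 48 h chemical treatment of HepaRG cells (top 100 uM, half-log steps, 0.5% DMSO). Gain or loss fitted against vehicle.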
# BCL2L11 (gene 10018) = test: LTEA_HepaRG_BCL2L11: Life Technologies and Expression Analysis (LTEA) Assay for Bcl-2 (BCL2L11) gene using HepaRG (AID 2283473)
# Outline: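 Differentiated human HepaRG cells in serum-free induction medium were exposed in duplicate for 48 h to eight concentrations (top 100 uM, half-log steps, 0.5% DMSO). BCL2L11 mRNA was quantified by TaqMan qRT-PCR, normalized to ACTB/GAPDH/POLR2A, bidirectional fit versus DMSO.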
# [10] = read-out: Apolipoprotein A-V (APOA5) gene, APOA5 (gene 116519); test: LTEA_HepaRG_APOA5: Life Technologies and Expression Analysis (LTEA) Assay for Apolipoprotein A-V (APOA5) gene using HepaRG (AID 2283474)
# Outline: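 Differentiated human HepaRG cells were exposed in duplicate for 48 h to eight half-log concentrations from 100 uM in 0.5% DMSO. APOA5 mRNA was quantified by TaqMan qRT-PCR, normalized to ACTB, GAPDH and POLR2A, and fitted bidirectionally against DMSO.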
# [11] = read-out: Apoptosis regulator Bcl-2 (Homo sapiens) (UniProt P10415); test: LTEA_HepaRG_BCL2: Life Technologies and Expression Analysis (LTEA) Assay for Bcl-2 gene using HepaRG (AID 2283475)
# Outline: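 qRT-PCR of BCL2 transcript, normalized to three housekeeping genes (ACTB, GAPDH, POLR2A), after 48 h chemical exposure of HepaRG cells; concentrations top 100 uM with half-log dilutions, 0.5% DMSO vehicle, duplicates; changes up or down fitted relative to vehicle.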
# [12] = read-out: Bcl-2 (BID) gene, BID (gene 637); test: LTEA_HepaRG_BID: Life Technologies and Expression Analysis (LTEA) Assay for Bcl-2 (BID) gene using HepaRG (AID 2283476)
# Outline: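 Duplicate 48 h treatments of HepaRG cells in serum-free induction medium spanned 100 uM downward in half-log steps, 0.5% DMSO. Transcript change quantified by qRT-PCR against three housekeeping genes, fitted up or down versus DMSO.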
# Caspase-3 (Homo sapiens) = Caspase-3 (Homo sapiens) (UniProt P42574); test: LTEA_HepaRG_CASP3: Life Technologies and Expression Analysis (LTEA) Assay for cysteine-aspartic acid protease (CASP3) using HepaRG (AID 2283477)
# Outline: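 Differentiated human HepaRG cells in serum-free induction medium were exposed 48 h to 8-point half-log concentrations from 100 uM (0.5% DMSO vehicle). CASP3 mRNA was measured by qRT-PCR, normalised to ACTB, GAPDH and POLR2A, with bidirectional fitting against DMSO.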
# [13] = read-out: Cytochrome P450 (CYP24A1), CYP24A1 (gene 1591); test: LTEA_HepaRG_CYP24A1: Life Technologies and Expression Analysis (LTEA) Assay for Cytochrome P450 (CYP24A1) using HepaRG (AID 2283478)
# Outline: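 Differentiated HepaRG cells, pre-cultured 48 h, were exposed in duplicate for 48 h in serum-free induction medium to 8 half-log concentrations (top 100 uM, 0.5% DMSO). CYP24A1 mRNA was quantified by TaqMan qRT-PCR, normalized to ACTB/GAPDH/POLR2A, fitted bidirectionally versus DMSO.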
# [14] = read-out: Cytochrome P450 (CYP1A2), CYP1A2 (gene 1544); test: LTEA_HepaRG_CYP1A2: Life Technologies and Expression Analysis (LTEA) Assay for Cytochrome P450 (CYP1A2) using HepaRG (AID 2283479)
# Outline: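 Differentiated human HepaRG cells in serum-free induction medium were exposed in duplicate for 48 h to 8-point half-log concentrations up to 100 uM in 0.5% DMSO. CYP1A2 mRNA measured by qRT-PCR, normalized to ACTB, GAPDH, POLR2A; bidirectional fit vs DMSO.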
# [15] = read-out: cysteine-aspartic acid protease (CASP8), CASP8 (gene 841); test: LTEA_HepaRG_CASP8: Life Technologies and Expression Analysis (LTEA) Assay for cysteine-aspartic acid protease (CASP8) using HepaRG (AID 2283480)
# Outline: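 Concentration-response in duplicate up to 100 uM (half-log steps, 0.5% DMSO) on differentiated HepaRG cultures for 48 h. Expression change of CASP8 mRNA is determined by TaqMan qRT-PCR with housekeeping-gene normalization.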
# [16] = read-out: Cytochrome P450 (CYP2B6), CYP2B6 (gene 1555); test: LTEA_HepaRG_CYP2B6: Life Technologies and Expression Analysis (LTEA) Assay for Cytochrome P450 (CYP2B6) using HepaRG (AID 2283481)
# Outline: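 Differentiated HepaRG cells, serum-free induction medium, exposed 48 h in duplicate to 8-point half-log concentrations from 100 uM in 0.5% DMSO. CYP2B6 mRNA by qRT-PCR, normalized to ACTB, GAPDH, POLR2A; bidirectional fit versus DMSO.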
# CYP2C8 (gene 1558) = test: LTEA_HepaRG_CYP2C8: Life Technologies and Expression Analysis (LTEA) Assay for CYP2C8 using HepaRG (AID 2283483)
# Outline: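 This is a transcriptional endpoint in HepaRG cultures: 48 h exposure, highest concentration 100 uM. CYP2C8 mRNA is quantified by TaqMan qRT-PCR.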
# [17] = read-out: Cytochrome P450 2C19 (Homo sapiens) (UniProt P33261); test: LTEA_HepaRG_CYP2C19: Life Technologies and Expression Analysis (LTEA) Assay for CYP2C19 using HepaRG (AID 2283482)
# Outline: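 Differentiated human HepaRG cells were exposed for 48 h in serum-free induction medium to 8 concentrations (top 100 uM, half-log steps, 0.5% DMSO). CYP2C19 mRNA was measured by qRT-PCR, normalized to ACTB/GAPDH/POLR2A, and fitted bidirectionally against DMSO.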
# Chain of Caspase-3 (Homo sapiens) (P42574 whole entry, looked up): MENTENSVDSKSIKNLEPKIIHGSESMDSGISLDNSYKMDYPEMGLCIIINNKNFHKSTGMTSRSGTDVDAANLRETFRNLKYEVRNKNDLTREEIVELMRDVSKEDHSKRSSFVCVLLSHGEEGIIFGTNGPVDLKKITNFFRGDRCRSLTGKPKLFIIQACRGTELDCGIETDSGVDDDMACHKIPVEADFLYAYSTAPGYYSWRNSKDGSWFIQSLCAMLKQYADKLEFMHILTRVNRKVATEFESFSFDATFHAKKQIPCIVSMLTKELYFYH
# Chain of Apoptosis regulator Bcl-2 (Homo sapiens) (P10415 whole entry, looked up): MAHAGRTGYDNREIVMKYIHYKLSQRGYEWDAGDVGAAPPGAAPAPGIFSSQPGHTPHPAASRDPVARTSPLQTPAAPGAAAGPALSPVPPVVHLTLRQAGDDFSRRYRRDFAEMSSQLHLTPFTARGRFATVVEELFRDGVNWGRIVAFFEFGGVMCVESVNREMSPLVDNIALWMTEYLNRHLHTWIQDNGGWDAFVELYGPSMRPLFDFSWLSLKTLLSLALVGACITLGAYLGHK
# Chain of Broad substrate specificity ATP-binding cassette transporter ABCG2 (Homo sapiens) (Q9UNQ0 whole entry, looked up): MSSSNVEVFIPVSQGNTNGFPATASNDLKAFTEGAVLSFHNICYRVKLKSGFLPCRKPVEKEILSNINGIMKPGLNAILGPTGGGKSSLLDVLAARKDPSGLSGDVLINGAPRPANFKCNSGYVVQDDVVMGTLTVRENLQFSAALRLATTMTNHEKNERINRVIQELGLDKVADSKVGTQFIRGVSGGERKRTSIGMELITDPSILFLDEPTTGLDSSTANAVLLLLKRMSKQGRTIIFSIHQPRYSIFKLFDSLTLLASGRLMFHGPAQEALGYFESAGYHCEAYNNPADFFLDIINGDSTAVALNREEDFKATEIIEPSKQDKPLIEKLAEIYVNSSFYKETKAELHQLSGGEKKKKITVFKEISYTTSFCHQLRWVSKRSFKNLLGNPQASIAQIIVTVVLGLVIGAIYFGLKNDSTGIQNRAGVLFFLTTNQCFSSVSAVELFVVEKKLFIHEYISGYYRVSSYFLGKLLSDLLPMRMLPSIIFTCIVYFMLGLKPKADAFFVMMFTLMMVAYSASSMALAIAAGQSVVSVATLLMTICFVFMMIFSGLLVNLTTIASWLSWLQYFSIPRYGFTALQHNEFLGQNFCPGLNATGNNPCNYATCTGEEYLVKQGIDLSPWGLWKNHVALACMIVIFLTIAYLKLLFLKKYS
# Chain of Cytochrome P450 2C19 (Homo sapiens) (P33261 whole entry, looked up): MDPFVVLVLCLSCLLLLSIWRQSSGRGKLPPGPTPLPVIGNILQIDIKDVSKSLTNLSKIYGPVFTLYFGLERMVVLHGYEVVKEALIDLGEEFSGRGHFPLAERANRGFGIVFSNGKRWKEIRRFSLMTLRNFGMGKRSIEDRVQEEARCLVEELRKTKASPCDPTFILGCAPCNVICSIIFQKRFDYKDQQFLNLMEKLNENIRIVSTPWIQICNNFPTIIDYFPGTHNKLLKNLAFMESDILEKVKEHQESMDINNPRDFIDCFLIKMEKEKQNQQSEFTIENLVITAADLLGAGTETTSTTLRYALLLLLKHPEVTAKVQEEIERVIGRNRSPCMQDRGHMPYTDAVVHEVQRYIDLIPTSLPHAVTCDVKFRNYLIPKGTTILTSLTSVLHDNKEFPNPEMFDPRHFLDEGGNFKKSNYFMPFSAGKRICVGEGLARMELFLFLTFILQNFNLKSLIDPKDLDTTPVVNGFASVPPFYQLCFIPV
structure (smiles),measurement,setting,value
CCCC(CCC)C(=O)O,outcome,[1],inactive
same,outcome,[2],inactive
same,outcome,[3],inactive
same,outcome,[4],inactive
same,outcome,[5],inactive
same,outcome,[6],inactive
same,outcome,[7],inactive
same,outcome,[8],inactive
same,outcome,[9],inactive
same,outcome,BCL2L11 (gene 10018),inactive
same,outcome,[10],inactive
same,outcome,[11],inactive
same,outcome,[12],inactive
same,outcome,Caspase-3 (Homo sapiens),inactive
same,outcome,[13],inactive
same,outcome,[14],inactive
same,outcome,[15],inactive
same,outcome,[16],inactive
same,outcome,CYP2C8 (gene 1558),inactive
Cn1c(=O)c2[nH]cnc2n(C)c1=O,outcome,[1],inactive
same,outcome,[2],inactive
same,outcome,[3],inactive
same,outcome,[4],inactive
same,outcome,[5],inactive
same,outcome,[6],inactive
same,outcome,[7],inactive
same,outcome,[8],inactive
same,outcome,[9],inactive
same,outcome,BCL2L11 (gene 10018),inactive
same,outcome,[10],inactive
same,outcome,[11],inactive
same,AC50,[12],0.312 µM (active)
same,outcome,Caspase-3 (Homo sapiens),inactive
same,outcome,[13],inactive
same,outcome,[14],inactive
same,outcome,[15],inactive
same,outcome,[16],inactive
same,outcome,[17],inactive
same,outcome,CYP2C8 (gene 1558),inactive
NC(=O)NN=Cc1ccc([N+](=O)[O-])o1,AC50,[1],50 µM (active)
same,outcome,[2],inactive
same,outcome,[3],inactive
same,outcome,[4],inactive
same,AC50,[5],0.468 µM (active)
same,AC50,[6],0.381 µM (active)
same,outcome,[7],inactive
same,outcome,[8],inactive
same,outcome,[9],inactive
same,outcome,BCL2L11 (gene 10018),inactive
same,outcome,[10],inactive
same,AC50,[12],0.267 µM (active)
same,outcome,Caspase-3 (Homo sapiens),inactive
same,AC50,[13],0.456 µM (active)
same,AC50,[14],0.377 µM (active)
same,outcome,[15],inactive
same,outcome,[16],inactive
same,outcome,[17],inactive
same,outcome,CYP2C8 (gene 1558),inactive
O=C(O)c1cccc(C(=O)O)c1,outcome,[1],inactive
same,outcome,[2],inactive
same,outcome,[3],inactive
same,outcome,[4],inactive
same,outcome,[5],inactive
same,outcome,[6],inactive
same,outcome,[7],inactive
same,outcome,[8],inactive
same,outcome,[9],inactive
same,outcome,BCL2L11 (gene 10018),inactive
same,outcome,[10],inactive
same,outcome,[11],inactive
same,outcome,[12],inactive
same,outcome,Caspase-3 (Homo sapiens),inactive
same,outcome,[13],inactive
same,AC50,[14],82.6 µM (active)
same,outcome,[15],inactive
same,outcome,[16],inactive
same,outcome,CYP2C8 (gene 1558),inactive
CNC(C)=O,outcome,[1],inactive
same,outcome,[2],inactive
same,outcome,[3],inactive
same,outcome,[4],inactive
same,outcome,[5],inactive
same,outcome,[6],inactive
same,outcome,[7],inactive
same,outcome,[8],inactive
same,outcome,[9],inactive
same,outcome,BCL2L11 (gene 10018),inactive
same,outcome,[10],inactive
same,outcome,[11],inactive
same,outcome,[12],inactive
same,outcome,Caspase-3 (Homo sapiens),inactive
same,outcome,[13],inactive
same,outcome,[14],inactive
same,outcome,[15],inactive
same,outcome,[16],inactive
same,outcome,CYP2C8 (gene 1558),inactive
CCN(CC)C(=S)SSC(=S)N(CC)CC,outcome,[1],inactive
same,outcome,[2],inactive
same,outcome,[3],inactive
same,outcome,[4],inactive
same,outcome,[5],inactive
same,outcome,[6],inactive
same,outcome,[7],inactive
same,outcome,[8],inactive
same,outcome,[9],inactive
same,outcome,BCL2L11 (gene 10018),inactive
same,outcome,[10],inactive
same,outcome,[11],inactive
same,outcome,[12],inactive
same,outcome,Caspase-3 (Homo sapiens),inactive
same,outcome,[13],inactive
same,AC50,[14],75.2 µM (active)
same,outcome,[15],inactive
same,AC50,[16],16.8 µM (active)
same,outcome,CYP2C8 (gene 1558),inactive
NC(=O)N(O)[C@@H]1COc2cc(OCc3ccccc3)ccc21,outcome,[1],inactive
same,outcome,[2],inactive
same,outcome,[3],inactive
same,outcome,[4],inactive
same,outcome,[5],inactive
same,outcome,[6],inactive
same,outcome,[7],inactive
same,outcome,[8],inactive
same,outcome,[9],inactive
same,outcome,BCL2L11 (gene 10018),inactive
same,outcome,[10],inactive
same,outcome,[11],inactive
same,outcome,[12],inactive
same,outcome,Caspase-3 (Homo sapiens),inactive
same,outcome,[13],inactive
same,AC50,[14],50 µM (active)
same,outcome,[15],inactive
same,AC50,[16],16.2 µM (active)
same,outcome,CYP2C8 (gene 1558),inactive
